A short description of assay [1]: inhibitors of polyQ protein aggregation (AID 1604). The conditions noted are these: polyglutamine-induced protein aggregation inhibition assay; stronger effect = higher value; tested at 2.5 µM.
Assay [2] can be described thus: enhancers of glutamate uptake in motor neurons, MN-1 cell line (AID 1612).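 Note: tested at 1 µM final; 0% = mean of DMSO vehicle wells on each plate; positive means more glutamate uptake than control and negative means less.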 As to conditions: MN-1 motor neuron cells, stronger effect = higher value.
Assay [3] in a line: reducers of polyQ inclusions in PC12 cells, cell-based, NGF-treated PC12, GFPQ80 (AID 1614).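 Note: lower means fewer inclusions and 0 means no inclusions at all.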 As to conditions: PC12 NGF-treated GFP-polyQ80 inclusion reduction.
The nature of assay [4]: suppressors of polyglutamine aggregation in yeast, 75Q-TubH (AID 1616). The conditions noted are these: S. cerevisiae 75Q-TubH polyglutamine aggregation suppression; stronger effect = higher value.
A short description of assay [5]: circadian clock period modulators, cell-based, LOPAC library, luminescence reporter (AID 2774; call rule not given here;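 note: values are relative to mean of DMSO wells on each plate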). The conditions noted are these: circadian reporter cells, at 7 µM, actives lie on both sides.
The nature of assay [6]: liver-stage malaria parasite growth inhibition, primary screen, cell-based, HepG2, luciferase luminescence, HepG2 viability (AID 624349).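 Note: 100% = mean of DMSO negative control wells on the same plate.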 As to conditions: P. berghei liver stage in HepG2, luciferase luminescence, concentration not given here; parasite load remaining: stronger effect = lower value; viability: measured here: HepG2 viability without parasites.

Calls of active or inactive are those of the source. Cut-off read from the data, not from the text of the source, unless noted: active = parasite load remaining mostly below about 12% (no sharp cut-off); inactive = mostly above about 10%.

For `CC12CC[C@@H]3c4ccc(O)cc4CCC3[C@@H]1CCC2=O` (stereo not given in full), the inhibition of aggregation in assay [1] turned out to be 62%. The glutamate uptake change in assay [2] was -29%. In assay [3], this compound displayed an inclusion score of 2. Also, the aggregation suppression score in assay [4] turned out to be 0.566.

Regarding `Nc1ncnc2c1ncn2C1OC(CO)[C@H](O)C1O` (stereo not given in full), the inhibition of aggregation in assay [1] stood at 80.6%. In assay [2], the glutamate uptake change came to 3.91%. The compound also registered an inclusion score in assay [3] of 2. In assay [4], this compound returned an aggregation suppression score of 1.96.

Take `C1CCN2C[C@@H]3CC(CN4CCCC[C@@H]34)[C@H]2C1`: in assay [1], the inhibition of aggregation came out at 72.7%. The glutamate uptake change in assay [2] is -9.72%. In assay [3], this compound returned an inclusion score of 2. Besides, the aggregation suppression score in assay [4] was determined as 1.48.

As to `NCCNC(=O)c1ccc(Cl)cc1`, in assay [1], the inhibition of aggregation is 66.7%. Besides, the glutamate uptake change in assay [2] was 11.9%. The compound also showed an inclusion score in assay [3] of 2. The compound further came in with an aggregation suppression score in assay [4] of 1.48. Moreover, the period change in assay [5] was 0.02 h (inactive).

Usually viability stands for a per cent measure of how many cells are alive, often set against a control. For `CC(=O)[C@H]1CCC2C3CC=C4C[C@@H](O)CC[C@]4(C)C3CC[C@@]21C` (stereo not given in full), the inhibition of aggregation in assay [1] is 66.7%. In addition, in assay [2], the glutamate uptake change is -1.9%. This compound returned an inclusion score in assay [3] of 2. Also, the aggregation suppression score in assay [4] is 0.0851. In assay [6], the parasite load remaining was 85.1% (inactive) and the viability is 69.9%.

As to `CO/N=C(\C(=O)NC1C(=O)N2C(C(=O)O)=C(CSc3nc(=O)c(O)nn3C)CS[C@H]12)c1csc(N)n1` (stereo not given in full), the inhibition of aggregation in assay [1] was 62.1%. In addition, the glutamate uptake change in assay [2] was 15.4%. In addition, the inclusion score in assay [3] was 2. For the same compound, the aggregation suppression score in assay [4] amounted to 1.05.

`COc1ccc(CCC(=O)c2c(O)cc(O[C@@H]3O[C@H](CO)C(O)[C@H](O)C3O[C@@H]3O[C@@H](C)[C@H](O)[C@@H](O)[C@H]3O)cc2O)cc1O` (stereo not given in full): the inhibition of aggregation in assay [1] was found to be 77.8%. Besides, the glutamate uptake change in assay [2] is -15.4%. In assay [3], this compound gave an inclusion score of 2. In assay [4], this compound returned an aggregation suppression score of 1.25. For the same compound, in assay [6], the parasite load remaining is 146% (inactive) and the viability was determined as 70.8%.

For the compound `COC1=C2C[C@@H](C)C[C@H](OC)[C@H](O)[C@@H](C)/C=C(\C)[C@@H](OC(N)=O)[C@H](OC)/C=C\C=C(/C)C(=O)NC(=CC1=O)C2=O`, the inhibition of aggregation in assay [1] was -23.4%. The glutamate uptake change in assay [2] worked out at 10.3%. This compound also registered an aggregation suppression score in assay [4] of 1.43.

In the case of `CCC(=O)OC1CCC2C3CCc4cc(O)ccc4C3CCC12C` (stereo not given), in assay [1], the inhibition of aggregation amounted to 85.9%. Moreover, the glutamate uptake change in assay [2] is -23.3%. Moreover, the aggregation suppression score in assay [4] is 0.421.

For `NC[C@@H]1O[C@H](O[C@@H]2[C@@H](CO)OC(O[C@@H]3[C@@H](O)[C@H](N)C[C@H](N)[C@H]3OC3O[C@H](CO)[C@@H](O)[C@H](O)[C@H]3N)[C@@H]2O)[C@H](N)[C@@H](O)[C@@H]1O` (stereo not given in full), in assay [1], the inhibition of aggregation stood at 42.9%. Moreover, the glutamate uptake change in assay [2] was -14.4%. This compound also gave an inclusion score in assay [3] of 2. In assay [4], the aggregation suppression score worked out at 1.65.

On to `CCC[C@@H]1C[C@@H](C(=O)NC(C(C)Cl)C2O[C@H](SC)[C@H](O)[C@@H](O)[C@H]2O)N(C)C1` (stereo not given in full), for which the inhibition of aggregation in assay [1] stood at 60.6%. In assay [2], the glutamate uptake change was -13%. In addition, the inclusion score in assay [3] worked out at 2. In assay [4], this compound came in with an aggregation suppression score of 1.42.

For the compound `CN[C@@H]1[C@H](O)[C@H](NC)[C@H]2O[C@@]3(O)C(=O)C[C@@H](C)O[C@H]3OC2[C@H]1O` (stereo not given in full), the inhibition of aggregation in assay [1] was determined as 42.9%. In assay [2], the glutamate uptake change is 4.38%. The inclusion score in assay [3] stood at 2. In addition, in assay [4], the aggregation suppression score is 1.36.

For `NC[C@@H]1O[C@H](O[C@H]2[C@@H](O)[C@H](O[C@@H]3[C@@H](O)[C@H](N)C[C@H](N)[C@H]3O[C@@H]3O[C@H](CO)[C@@H](O)C[C@H]3N)O[C@@H]2CO)[C@H](N)[C@@H](O)[C@@H]1O[C@H]1O[C@H](CO)[C@@H](O)[C@H](O)[C@@H]1O`, the inhibition of aggregation in assay [1] was determined as 11.6%. Moreover, the glutamate uptake change in assay [2] amounted to 1.1%. Besides, in assay [3], the inclusion score came to 2. In assay [4], this compound gave an aggregation suppression score of 1.86.

`OCCS`: the inhibition of aggregation in assay [1] is 29.4%. In assay [2], the glutamate uptake change is 5.07%. In assay [3], the inclusion score came to 2. In addition, the aggregation suppression score in assay [4] stood at 1.5.

`CCC(=O)O[C@@H](O[P@](=O)(CCCCc1ccccc1)CC(=O)N1C[C@H](C2CCCCC2)C[C@H]1C(=O)O)C(C)C`: the inhibition of aggregation in assay [1] was 47.1%. Further, the glutamate uptake change in assay [2] was determined as 4.48%. The compound also displayed an inclusion score in assay [3] of 2. Also, the aggregation suppression score in assay [4] came out at 0.527.

For the compound `CC(Oc1ccccc1)C(=O)NC1C(=O)N2C(C(=O)O)C(C)(C)S[C@H]12` (stereo not given in full), the inhibition of aggregation in assay [1] is 83.6%. In addition, the glutamate uptake change in assay [2] is 4.57%. In assay [3], the inclusion score is 2. Also, in assay [4], the aggregation suppression score was 1.04.

With `C[C@@H]1CC2C3C[C@H](F)C4=CC(=O)C=CC4(C)C3(F)[C@@H](O)CC2(C)C1C(=O)COC(=O)C(C)(C)C` (stereo not given in full), the inhibition of aggregation in assay [1] amounted to 38%. Besides, in assay [2], the glutamate uptake change stood at 10.9%. Moreover, the inclusion score in assay [3] was 2. Moreover, the aggregation suppression score in assay [4] stood at 0.899.

For the compound `CC(N)C(O)c1cccc(O)c1` (stereo not given), the inhibition of aggregation in assay [1] was 91.7%. For the same compound, the glutamate uptake change in assay [2] is -5.75%. In assay [3], this compound showed an inclusion score of 2. For the same compound, the aggregation suppression score in assay [4] was determined as 1.46. In assay [6], the parasite load remaining was 141% (inactive) and the viability came to 88.5%.

As to `Cc1cc(Nc2ccccc2C(=O)O)ccc1Cl`, the inhibition of aggregation in assay [1] was 77.8%. Besides, the glutamate uptake change in assay [2] was -15.3%. In assay [3], this compound came in with an inclusion score of 1. In assay [4], this compound registered an aggregation suppression score of -0.491.

`CC1(C)O[C@@H]2C[C@H]3C4C[C@H](F)C5=CC(=O)C=CC5(C)[C@@]4(F)[C@@H](O)C[C@]3(C)[C@]2(C(=O)CO)O1` (stereo not given in full): in assay [1], the inhibition of aggregation came to 61.1%. In addition, the glutamate uptake change in assay [2] was 15.9%. This compound also showed an inclusion score in assay [3] of 2. In assay [4], the aggregation suppression score came to 1.43.

(Values after PubChem BioAssay.)
